{
  "source": "PubChem BioAssay AID588453",
  "about": "(National Center for Advancing Translational Sciences (NCATS), 2011)",
  "note": "The whole screen tested about 390,000 compounds, of which about 4,000 (1%) were called active. Roughly 4% stayed inconclusive and do not appear here. Many of the other results were omitted from the sample, so actives are more common in it than they were. Values without a mark were called inactive. Calls come from the whole dose curve; as a rule, active = well fitted inhibition curve with a large enough effect; inconclusive = small, poorly fitted or top-dose-only effect; inactive = no such curve, though single readings can be large or run the other way. % is set by controls: 0 for no effect and ±100 for the full control effect; potency is the fitted concentration of half-maximal effect.",
  "data": [
    {"molecular_target": "Thioredoxin reductase 1, cytoplasmic (Rattus norvegicus) (UniProt O89049)", "sequence (O89049 whole entry, looked up)": "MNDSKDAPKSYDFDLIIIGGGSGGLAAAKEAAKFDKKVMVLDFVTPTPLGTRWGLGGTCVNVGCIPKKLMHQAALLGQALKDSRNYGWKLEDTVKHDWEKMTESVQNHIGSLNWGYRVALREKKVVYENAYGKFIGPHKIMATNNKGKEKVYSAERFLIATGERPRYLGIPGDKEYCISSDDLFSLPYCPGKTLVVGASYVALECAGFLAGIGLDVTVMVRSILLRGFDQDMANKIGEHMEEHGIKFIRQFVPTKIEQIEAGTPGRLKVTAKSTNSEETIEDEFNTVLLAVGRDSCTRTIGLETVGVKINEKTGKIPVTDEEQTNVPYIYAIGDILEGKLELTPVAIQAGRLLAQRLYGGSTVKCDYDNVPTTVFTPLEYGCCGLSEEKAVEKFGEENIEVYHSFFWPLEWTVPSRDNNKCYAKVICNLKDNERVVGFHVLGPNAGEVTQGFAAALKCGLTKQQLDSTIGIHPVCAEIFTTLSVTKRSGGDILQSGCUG", "experiment": "qHTS Assay for Inhibitors of Mammalian Selenoprotein Thioredoxin Reductase 1 (TrxR1): qHTS; note: nearly all actives have a fitted effect of over 65% in size", "conditions": "recombinant rTrxR1, NADPH fluorescence consumption, selenite substrate; series mostly up to 114 µM; activity change, negative = inhibition: at the top concentration", "text": "The selenoprotein thioredoxin reductase (TrxR; EC 1.8.1.9) is a FAD containing homodimeric pyridine nucleotide-disulfide oxidoreductase with many cellular roles. Together with NADPH and its prime substrate thioredoxin (Trx), the enzyme forms the core of the Trx system. The mammalian Trx system exerts a wide spectrum of functions including redox regulation, antioxidant defense, regulation of transcription factors as well as support of cell growth and replication. Many of these functions involve the reduction of Trx, which may subsequently reduce a number of different substrates including ribonucleotide reductase, peroxiredoxins or NFkB. Mammalian TrxR itself also has a broad substrate specificity, reducing both protein and non-protein substrates, including low molecular weight compounds such as dehydroascorbate, lipoic acid, ubiquinone, and juglone. In addition, several drugs in clinical use for anticancer treatment are indeed known to target TrxR1.\nThis BioAssay is a validation of an NADPH fluorescence-based, dual-purpose qHTS rTrxR1 assay designed to find potential inhibitors and substrates of rTrxR1. For this particular BioAssay, actives are potential inhibitors. See related BioAssay for substrate data deposition.\nNIH Molecular Libraries Probe Production Network [MLPCN]\nNIH Chemical Genomics Center [NCGC]\nAssay Provider: Elias Arner, Karolinska Institute\nAssay protocol: 2 uL of reagents (buffer in column 4 as negative control and 90 nM rTrxR1 in columns 1-3 and 5-48) were dispensed into Greiner black solid-bottom 1,536-well assay plates, followed by 1 uL of NADPH (400 uM final concentration) to each well. The plates were centrifuged at 1000 rpm for 15 seconds and subsequently incubated for 5 min at room temperature (~22 deg C) to allow for rTrxR1 reduction. Compounds (23 nL) were then transferred via Kalypsys pin tool equipped with 1536-pin array (10 nL slotted pins, V&P Scientific, San Diego, CA). In addition, a duplicate 2-fold serial dilution of the control compounds auranofin, a known gold-based TrxR1 inhibitor, and juglone (5-hydroxy-1,4-naphthoquinone), a natural TrxR1 substrate, were pin-transferred to columns 2 and 3, respectively. After incubation for 15 min at room temperature (~22 deg C), 1 uL of selenite (400 uM final concentration) were dispensed to each well. The plate was immediately transferred to a ViewLux high-throughput CCD imager (PerkinElmer), wherein kinetic measurements of NADPH fluorescence (Ex 340 nm, Em 450 nm) were acquired (8 minute kinetic read, see Table 1). Read 1 was utilized to assess the capacity of a compound to serve as an rTrxR1 substrate, i.e. a decrease in NADPH fluorescence compared to the no-compound background is an indication of a substrate behavior for that particular compound. For inhibitory activity of a compound, delta values, computed as the difference in fluorescence intensity between the first and last reads of an 8-minute time kinetic window, were used. All reagents were diluted in an assay buffer consisting of 50 mM Tris-HCl, pH 7.5, 2 mM EDTA, and 0.01% Tween-20.\nThroughout the screen, reagent bottle and all liquid lines were made light-tight to minimize reagent degradation. All screening operations were performed on a fully integrated robotic system (Kalypsys, San Diego, CA) containing one RX-130 and two RX-90 anthropomorphic robotic arms (Staubli, Duncan, SC). Library plates were screened starting from the lowest and proceeding to the highest concentration, and a 'double-pinning' step of the highest concentration was required to access higher concentrations of compounds. Vehicle-only plates, with DMSO being pin-transferred to the columns 5-48, were inserted uniformly at the beginning and the end of each library in order to monitor and record any shifts in the background, which can be affected by reagent dispensers or loss in enzyme activity over time. […]", "values": [
      {"smiles": "Cc1csc(NC(=S)Nc2cccc(Cl)c2)n1", "Potency": "14.1 µM (active)"},
      {"smiles": "Cc1cccc(NC(=O)c2nc(S(=O)(=O)Cc3ccccc3)ncc2Cl)c1", "Potency": "5.62 µM (active)"},
      {"smiles": "NCCCC[C@@H]1NC(=O)[C@H](CCC(=O)O)NC(=O)c2cc([N+](=O)[O-])cc(I)c2NCC[C@@H](C(N)=O)NC1=O", "activity change, negative = inhibition": "-14.4%"},
      {"smiles": "CC(C)S(=O)(=O)c1oc(-c2ccc(F)cc2)nc1S(=O)(=O)c1ccc(F)cc1", "Potency": "1 µM (active)"},
      {"smiles": "CCc1ccccc1NS(=O)(=O)c1ccc2nc(-c3ccccc3)[nH]c2c1", "activity change, negative = inhibition": "10.8%"},
      {"smiles": "CCC(=O)Nc1ccc2nc(SCC(=O)N3CCc4ccccc43)sc2c1", "activity change, negative = inhibition": "1.52%"},
      {"smiles": "CCN1CCC(N(Cc2ccc(F)cc2)C(=O)Nc2cc(C)ccc2C)CC1", "activity change, negative = inhibition": "-0.49%"},
      {"smiles": "COc1ccc(/C=C(\\NC(=O)c2ccc(OCC(C)C)cc2)C(=O)OCc2ccco2)cc1", "activity change, negative = inhibition": "-27.7%"},
      {"smiles": "CCOC(=O)c1ccccc1NC(=O)c1nn(-c2ccc(OC)c(Cl)c2)c(=O)c2c1c1ccccc1n2C", "activity change, negative = inhibition": "15.4%"},
      {"smiles": "COc1ccc(NC(=O)CSc2nc3ccccc3[nH]2)cc1", "activity change, negative = inhibition": "27.2%"},
      {"smiles": "COc1cccc(CNC(=O)Cc2csc3nc(-c4ccccc4)cn23)c1", "activity change, negative = inhibition": "18.4% [at 57.1 µM]"},
      {"smiles": "Fc1ccc(-c2ccc(-c3nn4c(-c5ccco5)nnc4s3)o2)cc1", "Potency": "35.5 µM (active)"},
      {"smiles": "CN(CCC#N)c1ccc(C=O)cc1", "activity change, negative = inhibition": "6.49%"},
      {"smiles": "COc1ccc(CNC(=O)CC2Oc3ccc(C)cc3NC2=O)cc1", "note": "(stereo not drawn)", "activity change, negative = inhibition": "5.11%"},
      {"smiles": "O=C(/C=C/c1ccco1)Nc1cccc(-c2nc3ccccc3[nH]2)c1", "Potency": "79.4 µM (active)"},
      {"smiles": "O=C(O)C1CC(=O)N(Cc2cccnc2)C1", "note": "(stereo not drawn)", "activity change, negative = inhibition": "-3.09%"},
      {"smiles": "Cc1ccc(C)c(NC(=O)C2Cc3ccccc3CN2C(=O)OCc2ccccc2)c1", "note": "(stereo not drawn)", "activity change, negative = inhibition": "0.243%"},
      {"smiles": "CC1CCCCN1Cc1c(O)ccc2c(=O)c(-c3cccc(Cl)c3)c(C(F)(F)F)oc12", "note": "(stereo not drawn)", "activity change, negative = inhibition": "-4.93%"},
      {"smiles": "CC(C)(C)c1ccc(S(=O)(=O)Nc2ccc(O)c(Sc3nc4ccccc4s3)c2)cc1", "activity change, negative = inhibition": "13.8%"},
      {"smiles": "CC1CCCN(Cc2c(O)ccc3c(=O)c(Oc4ccc(C(C)(C)C)cc4)c(C(F)(F)F)oc23)C1", "note": "(stereo not drawn)", "activity change, negative = inhibition": "7.62%"},
      {"smiles": "OC(Cc1ccc2ccccc2n1)c1ccc(Cl)c(Cl)c1", "note": "(stereo not drawn)", "activity change, negative = inhibition": "24.6% [at 0.0914 µM]"},
      {"smiles": "CC1(C)C/C(=N/Nc2ccc([N+](=O)[O-])cc2[N+](=O)[O-])C(C)(C)O1", "activity change, negative = inhibition": "12.7% [at 57.1 µM]"},
      {"smiles": "Cc1cc2nn(-c3ccc(Cl)cc3)nc2cc1NC(=O)C(C)C", "activity change, negative = inhibition": "13.3%"},
      {"smiles": "CCOC(=O)c1c(NC(=O)CSc2cn(CCNC(=O)c3cccc(C(F)(F)F)c3)c3ccccc23)sc2c1CCC2", "activity change, negative = inhibition": "16.1% [at 11.4 µM]"},
      {"smiles": "Cc1cc(O)ccc1NC1=CC(=O)CC(C)(C)C1", "activity change, negative = inhibition": "-14.1% [at 57.1 µM]"},
      {"smiles": "CCOC(=O)N1CCc2c(sc3c2c(=O)n(-c2ccc(CC)cc2)c(=O)n3C)C1", "activity change, negative = inhibition": "-6.6%"},
      {"smiles": "CN(C)c1nc(N)nc(CSc2ccccn2)n1", "activity change, negative = inhibition": "10.2%"},
      {"smiles": "CCOC(=O)c1cnc2nc(SCc3ccccc3Cl)[nH]n2c1=O", "activity change, negative = inhibition": "16.8%"},
      {"smiles": "Cc1cc(N2CCN(c3cccc(C(F)(F)F)c3)CC2)n2nc(-c3ccccc3)nc2n1", "activity change, negative = inhibition": "-7.51%"},
      {"smiles": "CCC(C)N(c1ccc(/C=C/c2ccnc3ccccc23)cc1)C(C)CC", "note": "(stereo not drawn)", "Potency": "inactive"},
      {"smiles": "O=C(c1ccc(Br)cc1)N(Cc1cccs1)c1ccc(F)cc1", "activity change, negative = inhibition": "14.5%"},
      {"smiles": "COc1cc(C(=S)N2CCOCC2)cc(OC)c1OC(=O)c1ccc([N+](=O)[O-])cc1[N+](=O)[O-]", "activity change, negative = inhibition": "7.04% [at 57.1 µM]"},
      {"smiles": "CC(C)[C@@H]1NC(=O)c2cc([N+](=O)[O-])cc(I)c2NCCC[C@@H](C(=O)NC(CC(=O)O)C(N)=O)NC(=O)[C@H](CO)NC1=O", "note": "(stereo partly drawn)", "activity change, negative = inhibition": "-3.78%"},
      {"smiles": "Cc1ccc(-c2nc(Cn3c(=O)cc(-c4ccccc4)c4c(C)nn(C)c43)c(C)o2)cc1", "activity change, negative = inhibition": "16.5% [at 57.1 µM]"},
      {"smiles": "O=C(NCc1ccco1)c1ccc(NS(=O)(=O)c2cccc([N+](=O)[O-])c2)cc1", "activity change, negative = inhibition": "-1.92%"},
      {"smiles": "COc1cccc(N2CCN(C3CC(=O)N(c4ccc(Cl)cc4)C3=O)CC2)c1", "note": "(stereo not drawn)", "activity change, negative = inhibition": "-8.08%"},
      {"smiles": "CN(C)/C=C1\\C=C(c2ccccc2)OC1=O", "Potency": "28.2 µM (active)"},
      {"smiles": "CC(C)(C)c1cc(CN2CCN(CCC#N)CC2)cc(C(C)(C)C)c1O", "Potency": "4.47 µM (active)"},
      {"smiles": "C=C(Br)CN1CCN(CC(=C)Br)CC1", "Potency": "12.6 µM (active)"},
      {"smiles": "Cc1ccc2ncc(C(=O)Nc3ccc(OC(F)(F)F)cc3)c(=O)n2c1", "activity change, negative = inhibition": "2.86%"},
      {"smiles": "CCOC(=O)c1ccc(NC(=O)C2CC(=O)N(c3ccc(C(C)C)cc3)C2)cc1", "note": "(stereo not drawn)", "activity change, negative = inhibition": "10.9%"},
      {"smiles": "O=S(=O)(c1ccccc1)c1nc(-c2ccc(Cl)cc2Cl)oc1N1CCCCC1", "activity change, negative = inhibition": "28.6% [at 57.1 µM]"},
      {"smiles": "O=C1/C(=C\\c2ccc(O)cc2)CCC1CNc1ccc(Cl)cc1", "note": "(stereo not drawn)", "Potency": "22.4 µM (active)"},
      {"smiles": "Cc1cccc(C(=O)N2CCc3cc(CNC(=O)Cc4ccc(F)cc4)ccc32)c1", "activity change, negative = inhibition": "5.2% [at 57.1 µM]"},
      {"smiles": "CCOC(=O)C1CCN(c2csc3ccc(C)cc3c2=O)CC1", "activity change, negative = inhibition": "-0.301% [at 57.1 µM]"},
      {"smiles": "O=C(CN1CCN(S(=O)(=O)c2cc(Cl)ccc2Cl)CC1)c1ccc(O)c(O)c1", "Potency": "44.7 µM (active)"},
      {"smiles": "Cc1ccc(C(=O)NC(=S)Nc2ccc3[nH]c(=O)[nH]c3c2)cc1C", "activity change, negative = inhibition": "2.89% [at 57.1 µM]"},
      {"smiles": "O=C1O/C(=C\\c2ccc(O)cc2)C(O)=C1c1ccc(O)cc1", "activity change, negative = inhibition": "0.176%"}
    ]}
  ]
}
